Test results as given in PubChem BioAssay AID1159580 (chemical genetic matrix, 2015).
The whole screen tested about 5,500 compounds, of which about 2,000 (36%) were called active. Roughly 18% stayed inconclusive and do not appear here. Rule as the data show it: active = normalized growth mostly below about 0.91 (no sharp cut-off); inconclusive = no clear call, values can overlap the other calls; inactive = mostly above about 0.92. The list shows a part of the results.

Assay: chemical genetic growth profiling, strain panel (AID 1159580);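 also: tested at 20 µM; growth read once vehicle control cultures reached saturation at 30 °C; 1 = growth at the plate median or of vehicle wells; lower values mean less growth of the strain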
Conditions: growth OD
[1] = S. cerevisiae deletion strains, locus YDL101C, strain DUN1, active compounds read low
[2] = S. cerevisiae deletion strains, locus YHR030C, strain SLT2, active compounds read low

Measured: normalized growth

O=C(NCCSCc1cccc(C(F)(F)F)c1)Nc1cccc(C(F)(F)F)c1
inactive: S. cerevisiae deletion strains, locus YAR019C, strain CDC15, active compounds read low 0.999 | S. cerevisiae deletion strains, locus YBL105C, strain PKC1, active compounds read low 1 | S. cerevisiae deletion strains, locus YBR135W, strain CKS1, active compounds read low 0.994 | S. cerevisiae deletion strains, locus YBR136W, strain MEC1, active compounds read low 0.998 | S. cerevisiae deletion strains, locus YBR160W, strain CDC28, active compounds read low 0.997 | S. cerevisiae deletion strains, locus YDL017W, strain CDC7, active compounds read low 1 | S. cerevisiae deletion strains, locus YDL028C, strain MPS1, active compounds read low 0.996 | [1] 1.01 | S. cerevisiae deletion strains, locus YDL108W, strain KIN28, active compounds read low 0.999 | S. cerevisiae deletion strains, locus YDL132W, strain cdc53, active compounds read low 0.99 | S. cerevisiae deletion strains, locus YDL214C, strain PRR2, active compounds read low 1.01 | S. cerevisiae deletion strains, locus YDR052C, strain DBF4, active compounds read low 1.01 | S. cerevisiae deletion strains, locus YDR054C, strain cdc34, active compounds read low 0.995 | S. cerevisiae deletion strains, locus YDR226W, strain ADK1, active compounds read low 1 | S. cerevisiae deletion strains, locus YDR477W, strain SNF1, active compounds read low 1.01 | S. cerevisiae deletion strains, locus YER123W, strain YCK3, active compounds read low 1.02 | S. cerevisiae deletion strains, locus YER133W, strain GLC7, active compounds read low 1.02 | S. cerevisiae deletion strains, locus YFL009W, strain cdc4, active compounds read low 0.992 | S. cerevisiae deletion strains, locus YFL029C, strain CAK1, active compounds read low 0.991 | S. cerevisiae deletion strains, locus YFR003C, strain YPI1, active compounds read low 1 | S. cerevisiae deletion strains, locus YFR019W, strain FAB1, active compounds read low 1 | S. cerevisiae deletion strains, locus YFR028C, strain CDC14, active compounds read low 0.997 | S. cerevisiae deletion strains, locus YGR040W, strain KSS1, active compounds read low 1 | S. cerevisiae deletion strains, locus YGR052W, strain FMP48, active compounds read low 1.18 | S. cerevisiae deletion strains, locus YGR092W, strain DBF2, active compounds read low 1 | [2] 1.15 | S. cerevisiae deletion strains, locus YHR079C, strain IRE1, active compounds read low 1.11 | S. cerevisiae deletion strains, locus YHR082C, strain KSP1, active compounds read low 1.18 | S. cerevisiae deletion strains, locus YHR205W, strain SCH9, active compounds read low 0.989 | S. cerevisiae deletion strains, locus YIL147C, strain SLN1, active compounds read low 1 | S. cerevisiae deletion strains, locus YJL095W, strain BCK1, active compounds read low 1.17 | S. cerevisiae deletion strains, locus YJL128C, strain PBS2, active compounds read low 0.954 | S. cerevisiae deletion strains, locus YJL157C, strain FAR1, active compounds read low 1.01 | S. cerevisiae deletion strains, locus YJR016C, strain ILV3, active compounds read low 1.01 | S. cerevisiae deletion strains, locus YJR066W, strain TOR1 (second series), active compounds read low 0.993 | S. cerevisiae deletion strains, locus YJR066W, strain TOR1, active compounds read low 1.21 | S. cerevisiae deletion strains, locus YKL048C, strain ELM1, active compounds read low 0.983 | S. cerevisiae deletion strains, locus YKL067W, strain YNK1, active compounds read low 1.01 | S. cerevisiae deletion strains, locus YKL101W, strain HSL1, active compounds read low 0.997 | S. cerevisiae deletion strains, locus YKL193C, strain SDS22, active compounds read low 1 | S. cerevisiae deletion strains, locus YKL203C, strain TOR2, active compounds read low 1.09 | S. cerevisiae deletion strains, locus YLR113W, strain HOG1, active compounds read low 1.07 | S. cerevisiae deletion strains, locus YLR133W, strain CKI1, active compounds read low 0.997 | S. cerevisiae deletion strains, locus YLR403W, strain SFP1, active compounds read low 0.999 | S. cerevisiae deletion strains, locus YML070W, strain DAK1, active compounds read low 1.01 | S. cerevisiae deletion strains, locus YMR001C, strain CDC5, active compounds read low 0.996 | S. cerevisiae deletion strains, locus YMR205C, strain PFK2 (second series), active compounds read low 1.01 | S. cerevisiae deletion strains, locus YMR277W, strain FCP1, active compounds read low 0.999 | S. cerevisiae deletion strains, locus YNL006W, strain LST8, active compounds read low 1 | S. cerevisiae deletion strains, locus YNL020C, strain ARK1, active compounds read low 0.988 | S. cerevisiae deletion strains, locus YNL161W, strain CBK1, active compounds read low 1 | S. cerevisiae deletion strains, locus YNL183C, strain NPR1, active compounds read low 1.15 | S. cerevisiae deletion strains, locus YNL207W, strain RIO2, active compounds read low 1.01 | S. cerevisiae deletion strains, locus YNL222W, strain SSU72, active compounds read low 0.998 | S. cerevisiae deletion strains, locus YNL307C, strain MCK1 (second series), active compounds read low 0.997 | S. cerevisiae deletion strains, locus YOL078W, strain AVO1, active compounds read low 0.995 | S. cerevisiae deletion strains, locus YOL136C, strain PFK27, active compounds read low 0.992 | S. cerevisiae deletion strains, locus YOR061W, strain CKA2, active compounds read low 0.986 | S. cerevisiae deletion strains, locus YOR119C, strain RIO1, active compounds read low 1.04 | S. cerevisiae deletion strains, locus YOR231W, strain MKK1, active compounds read low 1.1 | S. cerevisiae deletion strains, locus YOR329C, strain SCD5, active compounds read low 1 | S. cerevisiae deletion strains, locus YPL031C, strain PHO85, active compounds read low 1.01 | S. cerevisiae deletion strains, locus YPL153C, strain RAD53, active compounds read low 1.02 | S. cerevisiae deletion strains, locus YPL204W, strain HRR25, active compounds read low 1.01 | S. cerevisiae deletion strains, locus YPL209C, strain IPL1, active compounds read low 0.997 | S. cerevisiae deletion strains, locus YPL256C, strain CLN2, active compounds read low 1.11 | S. cerevisiae deletion strains, locus YPR025C, strain CCL1, active compounds read low 0.999 | S. cerevisiae deletion strains, locus YPR106W, strain ISR1, active compounds read low 0.992 | S. cerevisiae deletion strains, locus YPR111W, strain DBF20, active compounds read low 0.986 | S. cerevisiae deletion strains, strain NNK1, active compounds read low 0.994 | S. cerevisiae deletion strains, strain TSCII, active compounds read low 0.995

COc1ccc(-c2ccnc(SCC(=O)NCCSCc3ccco3)n2)cc1
inactive: S. cerevisiae deletion strains, locus YAL013W, strain DEP1, active compounds read low 1.01 | S. cerevisiae deletion strains, locus YBR229C, strain ROT2, active compounds read low 0.998 | S. cerevisiae deletion strains, locus YCL061C, strain MRC1, active compounds read low 1.01 | [1] 1 | S. cerevisiae deletion strains, locus YDR150W, strain NUM1, active compounds read low 0.991 | S. cerevisiae deletion strains, locus YEL061C, strain CIN8, active compounds read low 1 | S. cerevisiae deletion strains, locus YGR078C, strain PAC10, active compounds read low 1.01 | [2] 1.09 | S. cerevisiae deletion strains, locus YHR087W, strain rtc3, active compounds read low 0.998 | S. cerevisiae deletion strains, locus YJL187C, strain SWE1, active compounds read low 1.02 | S. cerevisiae deletion strains, locus YJR043C, strain POL32, active compounds read low 1 | S. cerevisiae deletion strains, locus YJR075W, strain HOC1, active compounds read low 0.991 | S. cerevisiae deletion strains, locus YLR039C, strain RIC1, active compounds read low 0.999 | S. cerevisiae deletion strains, locus YLR058C, strain SHM2 (second series), active compounds read low 1 | S. cerevisiae deletion strains, locus YLR085C, strain ARP6, active compounds read low 0.98 | S. cerevisiae deletion strains, locus YLR262C, strain YPT6, active compounds read low 1.03 | S. cerevisiae deletion strains, locus YML094W, strain GIM5, active compounds read low 1 | S. cerevisiae deletion strains, locus YMR219W, strain ESC1, active compounds read low 1.01 | S. cerevisiae deletion strains, locus YMR263W, strain SAP30, active compounds read low 1.01 | S. cerevisiae deletion strains, locus YMR307W, strain GAS1, active compounds read low 0.993 | S. cerevisiae deletion strains, locus YNL128W, strain TEP1, active compounds read low 0.999 | S. cerevisiae deletion strains, locus YNL153C, strain GIM3, active compounds read low 1.02 | S. cerevisiae deletion strains, locus YNL298W, strain CLA4 (second series), active compounds read low 1.01 | S. cerevisiae deletion strains, locus YNL322C, strain KRE1, active compounds read low 1.01 | S. cerevisiae deletion strains, locus YNR030W, strain Alg12, active compounds read low 1.01 | S. cerevisiae deletion strains, locus YOL006C, strain TOP1, active compounds read low 1.03 | S. cerevisiae deletion strains, locus YPL055C, strain LGE1, active compounds read low 1.02 | S. cerevisiae deletion strains, locus YPL241C, strain CIN2, active compounds read low 1.01 | S. cerevisiae deletion strains, locus YPR135W, strain CTF4, active compounds read low 1.03 | S. cerevisiae strains, strain wild type, active compounds read low 1
